Test results as given in PubChem BioAssay AID1159580 (chemical genetic matrix, 2015).
The whole screen tested about 5,500 compounds, of which about 2,000 (36%) were called active. Another 18% or so got no clear call; they are omitted. Cut-off read from the data, not from the text of the source: active = normalized growth mostly below about 0.91 (no sharp cut-off); inconclusive = no clear call, values can overlap the other calls; inactive = mostly above about 0.92. Some of the results follow.

Test: chemical genetic growth profiling, strain panel (AID 1159580);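 note: tested at 20 µM; growth read once vehicle control cultures reached saturation at 30 °C; 1 = growth at the plate median or of vehicle wells; lower values mean less growth of the strain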
Settings: S. cerevisiae deletion strains, growth OD

Measured: normalized growth

C=C1CCC2(OC1)OC1CC3C4CC=C5CC(O)CC(O)C5(C)C4CCC3(C)C1C2C (centres undefined)
active: locus YAL026C, strain drs2, stronger effect = lower value 0.87 | locus YBR009C, strain hhf1, stronger effect = lower value 0.873 | locus YDR137W, strain rgp1, stronger effect = lower value 0.586 | locus YDR335W, strain msn5, stronger effect = lower value 0.899 | locus YGL253W, strain hxk2, stronger effect = lower value 0.855 | locus YHR142W, strain chs7, stronger effect = lower value 0.749 | locus YJL129C, strain trk1, stronger effect = lower value 0.853 | locus YJL164C, strain tpk1, stronger effect = lower value 0.886 | locus YLR262C, strain YPT6 (second series), stronger effect = lower value 0.548 | locus YMR205C, strain PFK2, stronger effect = lower value 0.865 | locus YNL071W, strain lat1, stronger effect = lower value 0.846 | locus YOR270C, strain vph1, stronger effect = lower value 0.771 | locus YPL051W, strain arl3, stronger effect = lower value 0.907
inactive: locus YAL021C, strain ccr4, stronger effect = lower value 0.929 | locus YAL030W, strain snc1, stronger effect = lower value 1.01 | locus YBL061C, strain skt5, stronger effect = lower value 1.01 | locus YBR023C, strain chs3, stronger effect = lower value 0.976 | locus YBR171W, strain sec66, stronger effect = lower value 1.01 | locus YBR231C, strain swc5, stronger effect = lower value 1.03 | locus YBR279W, strain paf1, stronger effect = lower value 0.995 | locus YCL011C, strain gbp2, stronger effect = lower value 0.914 | locus YCL016C, strain dcc1, stronger effect = lower value 0.979 | locus YCL069W, strain vba3, stronger effect = lower value 0.939 | locus YCR088W, strain abp1, stronger effect = lower value 0.984 | locus YDL005C, strain med2, stronger effect = lower value 0.995 | locus YDL040C, strain nat1, stronger effect = lower value 1.01 | locus YDR001C, strain nth1, stronger effect = lower value 1.01 | locus YDR069C, strain doa4, stronger effect = lower value 1.01 | locus YDR159W, strain sac3, stronger effect = lower value 0.916 | locus YDR195W, strain ref2 0.889 | locus YDR297W, strain sur2, stronger effect = lower value 1.01 | locus YDR334W, strain swr1, stronger effect = lower value 1.01 | locus YDR392W, strain spt3, stronger effect = lower value 0.819 | locus YEL003W, strain gim4, stronger effect = lower value 0.99 | locus YEL037C, strain rad23, stronger effect = lower value 1 | locus YEL061C, strain CIN8 (second series), stronger effect = lower value 0.94 | locus YER015W, strain faa2, stronger effect = lower value 1 | locus YER016W, strain bim1, stronger effect = lower value 0.992 | locus YER111C, strain swi4, stronger effect = lower value 0.958 | locus YER155C, strain BEM2 (second series), stronger effect = lower value 1.01 | locus YFR010W, strain ubp6, stronger effect = lower value 0.97 | locus YGL167C, strain pmr1, stronger effect = lower value 1.02 | locus YGL173C, strain kem1, stronger effect = lower value 1.01 | locus YGL227W, strain vid30, stronger effect = lower value 0.976 | locus YGL240W, strain doc1, stronger effect = lower value 1 | locus YHR013C, strain ard1, stronger effect = lower value 1.06 | locus YHR027C, strain rpn1, stronger effect = lower value 0.966 | locus YJL092W, strain hpr5, stronger effect = lower value 0.978 | locus YJL095W, strain BCK1 (second series), stronger effect = lower value 0.966 | locus YJL115W, strain asf1, stronger effect = lower value 1.01 | locus YJL154C, strain vps35, stronger effect = lower value 1 | locus YJL166W, strain qcr8, stronger effect = lower value 0.944 | locus YKL160W, strain elf1, stronger effect = lower value 0.986 | locus YKR026C, strain gcn3, stronger effect = lower value 0.994 | locus YKR091W, strain srl3, stronger effect = lower value 1.01 | locus YLL001W, strain dnm1, stronger effect = lower value 0.923 | locus YLL026W, stronger effect = lower value 0.98 | locus YLL041C, strain sdh2, stronger effect = lower value 1 | locus YLR027C, strain aat2, stronger effect = lower value 0.987 | locus YLR258W, strain gsy2, stronger effect = lower value 0.988 | locus YLR320W, strain mms22, stronger effect = lower value 0.929 | locus YLR342W, strain FKS1, stronger effect = lower value 1.01 | locus YLR357W, strain rsc2, stronger effect = lower value 1.07 | locus YLR370C, strain arc18, stronger effect = lower value 1.02 | locus YLR384C, strain iki3, stronger effect = lower value 1.01 | locus YML120C, strain ndi1, stronger effect = lower value 0.928 | locus YMR058W, strain fet3, stronger effect = lower value 0.959 | locus YMR125W, strain sto1, stronger effect = lower value 1 | locus YMR129W, stronger effect = lower value 1.01 | locus YMR231W, strain pep5, stronger effect = lower value 1.02 | locus YNL209W, strain ssb2, stronger effect = lower value 1.02 | locus YNL248C, strain rpa49, stronger effect = lower value 0.987 | locus YNL322C, strain KRE1 (second series), stronger effect = lower value 1 | locus YNR049C, strain mso1, stronger effect = lower value 1 | locus YOR001W, strain rrp6, stronger effect = lower value 0.944 | locus YOR070C, strain gyp1, stronger effect = lower value 0.997 | locus YOR080W, strain dia2, stronger effect = lower value 1.02 | locus YOR083W, strain WHI5, stronger effect = lower value 0.979 | locus YOR106W, strain vam3, stronger effect = lower value 0.911 | locus YOR265W, strain rbl2, stronger effect = lower value 1.01 | locus YOR290C, strain snf2, stronger effect = lower value 0.887 | locus YPL078C, strain atp4, stronger effect = lower value 0.929 | locus YPL106C, strain sse1, stronger effect = lower value 1.03 | locus YPL240C, strain hsp82, stronger effect = lower value 0.974
